AMA1 RON2 block: disrupts binding of P. falciparum AMA1 to RON2. AlphaScreen AMA1-biotinylated RON2 peptide binding. hit rate 0.2% among 360,000. Potency, µM (highest dose often 58.2 µM), most hits filed as inhibitors; also: nearly all actives have a fitted effect of over 45% in size
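AMA1 (3D7) with his tag at 25 nM final met compounds first, then biotinylated RON2 peptide at 25 nM; detection used donor plus acceptor beads, 10 µg/mL apiece, read by AlphaScreen after 30 min at room temperature.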
HCV inhibitor: HCV inhibition; Potency, µM (doses to about 41.8 µM), actives largely listed as inhibitors; hit rate 3.4% among 340,000; Huh7.5.1 HCVcc-Cre infection, luciferase reporter, 44 h
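Seed cells (1,000/well) for 4 h; treat with compound and infect with HCVcc-Cre, moi about 0.5. Incubate 44 h, then detect luciferase activity.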
Pf growth 96h: P. falciparum growth inhibition at 96 hour, primary screen for plastid delayed-death inhibitors; P. falciparum luciferase reporter growth, 96 h; Potency, µM (titrated, usually from 28.7 µM), hits mostly inhibitors; hit rate 6.9% among 320,000
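Parasite growth measured via integrated firefly luciferase reporter in P. falciparum. Infected erythrocytes at 2% hematocrit, 0.05% parasitemia final were treated 96 hours at 37 C under 5% CO2, and luminescence was read.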
Cycloheximide cs: counter-screen hit for Shiga toxin inhibitors, cycloheximide; cell reporter, cycloheximide protein synthesis inhibition counterscreen; max response, %; hit rate 12% among 300,000; in the data active = max response mostly above about 13%, no sharp cut-off; inactive = mostly below about 14%; also: read at 38.3 µM for the half of the compounds with a filed dose
Pf growth 48h: inhibits P. falciparum growth in the first generation, 48 h; Potency, µM (doses to about 28.7 µM), most hits filed as inhibitors; hit rate 5.9% among 310,000; P. falciparum luciferase growth in erythrocytes, 48 h; AID 504832
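Luminescence readout; reporter = integrated firefly luciferase in P. falciparum. RBC culture at 2% hematocrit, 0.1% parasitemia final, 37 C/5% CO2; decreased signal taken as growth inhibition.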
Shiga toxin inh: inhibitors of Shiga toxin in Vero cells; Vero cells, Shiga toxin protein synthesis inhibition reporter; inhibition, % at 38.7 µM; hit rate 9.2% among 290,000; AID 2315; in the data active = inhibition mostly above about 28%, no sharp cut-off; inactive = mostly below about 43%
Large screens that a line does not name were inactive; ! = not active in a repeat. Rows were chosen to be rich in hits. Some 21% of all compounds tested hit in one or more screens of this group. Unless noted, calls follow the shape of the dose curve; as a rule, active = well fitted curve in the direction sought with a large enough effect; inconclusive = small, poorly fitted or top-dose-only effect, or another doubt; inactive = no such curve, though single readings can be large; an effect the other way counts as inactive or inconclusive.

Cc1oc2cc3oc(=O)c(CCC(=O)N4C[C@H]5C[C@@H](C4)c4cccc(=O)n4C5)c(C)c3cc2c1C	Pf growth 96h 2.9µM, Pf growth 48h inconclusive
Cc1ccc(Cl)cc1N1CCN(S(=O)(=O)c2cc3c(cc2C)NC(=O)CO3)CC1	none
COc1cc2c(cc1NC(=O)Nc1cccc(C)c1)oc1ccccc12	HCV inhibitor inconclusive (no result: Pf growth 96h)
CCOc1ccccc1/C=N/Nc1ccc(Cl)nn1	HCV inhibitor inconclusive (no result: Pf growth 48h)
Cc1ccc(SCCN2CCN(C)CCC2=O)cc1	Cycloheximide cs 28.0!, Shiga toxin inh 77.2
O=C1NC(Cc2ccccc2)c2nc3ccc(Br)cc3c(=O)n2-c2cc(Cl)ccc21 (stereo unspecified)	none (no result: AMA1 RON2 block, Pf growth 96h, Cycloheximide cs, Pf growth 48h, Shiga toxin inh)
CC1CN(c2ccc([N+](=O)[O-])c(NCCOc3ccccc3)c2)CC(C)N1 (stereo unspecified)	HCV inhibitor inconclusive, Pf growth 48h inconclusive
Cc1c(C)c2ccc(OCC(=O)Nc3ccccc3C(N)=O)cc2oc1=O	none
Cc1cccn2c(=O)c3cc(C(=O)NC4CCCC4)sc3nc12	HCV inhibitor inconclusive, Pf growth 96h inconclusive, Cycloheximide cs 19, Pf growth 48h inconclusive
Nc1c(C(=O)NCc2ccco2)sc2nc(N3CCOCC3)c3c(c12)CCCC3	HCV inhibitor inconclusive, Pf growth 96h inconclusive, Pf growth 48h 9.3µM
Cc1ccc(-n2sc3ccccc3c2=O)cc1	HCV inhibitor inconclusive, Cycloheximide cs 18, Pf growth 48h 4.1µM
Cn1nc(C(=O)NCC(=O)Nc2ccc(F)c(F)c2)ccc1=O	none (no result: HCV inhibitor, Pf growth 96h, Cycloheximide cs, Pf growth 48h, Shiga toxin inh)
CC(C)CNC(=S)Nc1ccc(S(N)(=O)=O)cc1	none
COc1ccc(NC(=O)c2cc(-c3ccc(C)c(C)c3O)n[nH]2)cc1Cl	HCV inhibitor 2.5µM, Pf growth 96h inconclusive, Pf growth 48h inconclusive
COc1ccccc1-c1cnn2c(NC3CCCC3)cc(C)nc12	HCV inhibitor inconclusive, Pf growth 96h inconclusive, Cycloheximide cs 38, Shiga toxin inh 125
O=C(c1cc2cc(Br)ccc2o1)N1CCCCC1	Cycloheximide cs 38.5, Shiga toxin inh 92.1
CC(C)CC(NS(=O)(=O)c1ccc2c(c1)oc(=O)n2C)C(=O)N1CC=C(c2ccccc2)CC1 (stereo unspecified)	Pf growth 96h 10.4µM (no result: Pf growth 48h)
Cc1c(C)c2cc(Cl)c(OCC(=O)NC3CC(C)(C)NC(C)(C)C3)cc2oc1=O	HCV inhibitor inconclusive, Pf growth 96h inconclusive, Pf growth 48h inconclusive
COc1cc(OC)c(C(=O)OCC(=O)Nc2ccc(S(=O)(=O)N3CCOCC3)cc2)cc1OC	none (no result: Pf growth 96h, Cycloheximide cs, Pf growth 48h, Shiga toxin inh)
Cc1ccc(S(=O)(=O)c2nnn3c2nc(N2CCOCC2)c2ccccc23)c(C)c1	AMA1 RON2 block inconclusive, HCV inhibitor inconclusive, Pf growth 48h inconclusive
CC(=O)N/C(=N/c1nc(C)cc(C)n1)Nc1ccc(NC(C)=O)cc1	Pf growth 96h 9.28µM, Pf growth 48h inconclusive
COc1cc(NC(=S)N2CCC(C(O)(c3ccccc3)c3ccccc3)CC2)cc(OC)c1	HCV inhibitor inconclusive, Pf growth 96h 2.1µM
NNC(=O)c1cc(C2CC2)nc2ccc(Br)cc12	HCV inhibitor inconclusive
CCN(C(=O)COC(=O)c1cc(-c2ccc3cc(OC)ccc3c2)nc2ccccc12)C1CCS(=O)(=O)C1 (stereo unspecified)	Cycloheximide cs 30, Shiga toxin inh 43 (no result: AMA1 RON2 block)
N#CC1=C(N)SC(N)=C(C#N)C1c1ccc(C(F)(F)F)cc1	Pf growth 96h 9.3µM (no result: AMA1 RON2 block)
CCCc1c(C(=O)N/N=C/c2ccco2)nnn1-c1nonc1N	none
COc1ccc(CCNC(=O)C(=O)N/N=C/c2cccs2)cc1OC	Pf growth 96h inconclusive
Cc1c(C(=O)O)cccc1-n1c(C)cc(/C=C(/C#N)C(=O)NCc2ccccc2)c1C	Pf growth 96h inconclusive, Pf growth 48h inconclusive
Nc1nnc(-c2ccncc2)s1	AMA1 RON2 block inconclusive
COc1ccccc1C(=O)Nc1nnn(C)n1	none
CCOC(=O)c1ccc(/[N+]([O-])=C/c2ccccc2)cc1	AMA1 RON2 block inconclusive (no result: Cycloheximide cs, Shiga toxin inh)
CCOc1ccc2nc(COC(=O)c3ccncc3)c(C(=O)c3ccccc3)[n+]([O-])c2c1	Cycloheximide cs 27.0, Shiga toxin inh 51.7
CC(C)(C)c1ccccc1OCC(=O)NCc1ccccc1	HCV inhibitor inconclusive (no result: Shiga toxin inh)
Cc1ccsc1C(=O)NCc1ccc(F)cc1	Pf growth 96h inconclusive
O=C(CNC(=O)c1ccncc1)N/N=C/c1ccccc1[N+](=O)[O-]	Cycloheximide cs 23.2, Shiga toxin inh 57.9
COc1ccc(-c2csc(NC(=O)C3CCCCN3S(=O)(=O)c3ccccc3)n2)cc1 (stereo unspecified)	HCV inhibitor inconclusive, Pf growth 96h 7.4µM, Pf growth 48h inconclusive
Cc1cc(C)n(C(=O)/C(C#N)=N/Nc2cc(Cl)cc(Cl)c2)n1	HCV inhibitor 10µM, Pf growth 96h inconclusive, Pf growth 48h 12µM
Cc1ccccc1-c1cccc([C@@H]2C[C@H]3[C@H](CON3C)CN2Cc2ccccc2)c1	none (no result: Pf growth 96h, Cycloheximide cs, Pf growth 48h, Shiga toxin inh)
Cc1cccc(-n2ncc3c(NNC(=O)c4ccco4)ncnc32)c1	Cycloheximide cs 20
COc1ccc(NC(=O)Nc2nnc(Cc3ccccc3)s2)cc1	Pf growth 96h inconclusive, Pf growth 48h inconclusive
OC(c1cccc(Cl)c1)(c1cccc(Cl)c1)C1CN2CCC1CC2 (stereo unspecified)	HCV inhibitor 16µM, Pf growth 48h inconclusive
Cc1ccc(Nc2nc(-c3ccc(F)cc3)cs2)nc1	Cycloheximide cs 53.0, Shiga toxin inh 76.9
Cc1nn2c(-c3cccc(NC(=O)c4ccco4)c3)nnc2c2ccccc12	HCV inhibitor inconclusive, Cycloheximide cs 22, Pf growth 48h 9.3µM
COc1ccc(-c2nn(-c3ccccc3)cc2/C=N/N2C(=O)CSC2=S)cc1	HCV inhibitor inconclusive, Cycloheximide cs 29 (no result: Pf growth 48h)
CS(=O)(=O)c1ccccc1-c1nc(-c2cccc(Cl)c2)no1	Pf growth 48h inconclusive
O=c1[nH]c(=O)n2c(c1-c1ccccc1)OC(CBr)C2 (stereo unspecified)	none (no result: HCV inhibitor, Pf growth 96h, Cycloheximide cs, Pf growth 48h, Shiga toxin inh)
CCCC(C)c1nnc(NC(=O)C2CC(=O)N(CCc3ccc(F)cc3)C2)s1 (stereo unspecified)	none
N#CC1=C(Nc2ccc(Br)cc2)CCC1	none
COc1ccc(CN2CCc3ccc(NC(=O)CCc4ccccc4OC)cc3C2)c(O)c1	HCV inhibitor 8.91µM, Pf growth 48h 2.08µM
COc1ccc(C(=O)NCCCSC)cc1OC1CCN(C(C)C)CC1	Pf growth 48h inconclusive
Cc1oc2c(C)c3oc(=O)c(CCC(=O)N4C[C@H]5C[C@@H](C4)c4cccc(=O)n4C5)c(C)c3cc2c1C	Pf growth 96h 12µM, Pf growth 48h inconclusive
O=C(NC(=S)Nc1ccc(S(=O)(=O)Nc2nccs2)cc1)c1cccnc1	none

Source: PubChem BioAssay
